The supplement of paper PMC11732987, “Enantioselective OTUD7B fragment discovery through chemoproteomics screening and high-throughput optimisation” (Communications Chemistry, 2025)

Experiments:
Test in all cases: log2 ratio of Biotin-Ahx-Ub-VS probe labelling (fragment/DMSO); higher = less target engagement (more negative = stronger competition), active = hit call of the paper (q ≤ 0.05, log2 ratio ≤ -1)
Details in all cases: compound concentration: 200 uM; treatment time: 3 h
[1] = target: USP34 (UniProt Q70CQ2)
Sequence of USP34 (Q70CQ2 whole entry, the tested form may be a part): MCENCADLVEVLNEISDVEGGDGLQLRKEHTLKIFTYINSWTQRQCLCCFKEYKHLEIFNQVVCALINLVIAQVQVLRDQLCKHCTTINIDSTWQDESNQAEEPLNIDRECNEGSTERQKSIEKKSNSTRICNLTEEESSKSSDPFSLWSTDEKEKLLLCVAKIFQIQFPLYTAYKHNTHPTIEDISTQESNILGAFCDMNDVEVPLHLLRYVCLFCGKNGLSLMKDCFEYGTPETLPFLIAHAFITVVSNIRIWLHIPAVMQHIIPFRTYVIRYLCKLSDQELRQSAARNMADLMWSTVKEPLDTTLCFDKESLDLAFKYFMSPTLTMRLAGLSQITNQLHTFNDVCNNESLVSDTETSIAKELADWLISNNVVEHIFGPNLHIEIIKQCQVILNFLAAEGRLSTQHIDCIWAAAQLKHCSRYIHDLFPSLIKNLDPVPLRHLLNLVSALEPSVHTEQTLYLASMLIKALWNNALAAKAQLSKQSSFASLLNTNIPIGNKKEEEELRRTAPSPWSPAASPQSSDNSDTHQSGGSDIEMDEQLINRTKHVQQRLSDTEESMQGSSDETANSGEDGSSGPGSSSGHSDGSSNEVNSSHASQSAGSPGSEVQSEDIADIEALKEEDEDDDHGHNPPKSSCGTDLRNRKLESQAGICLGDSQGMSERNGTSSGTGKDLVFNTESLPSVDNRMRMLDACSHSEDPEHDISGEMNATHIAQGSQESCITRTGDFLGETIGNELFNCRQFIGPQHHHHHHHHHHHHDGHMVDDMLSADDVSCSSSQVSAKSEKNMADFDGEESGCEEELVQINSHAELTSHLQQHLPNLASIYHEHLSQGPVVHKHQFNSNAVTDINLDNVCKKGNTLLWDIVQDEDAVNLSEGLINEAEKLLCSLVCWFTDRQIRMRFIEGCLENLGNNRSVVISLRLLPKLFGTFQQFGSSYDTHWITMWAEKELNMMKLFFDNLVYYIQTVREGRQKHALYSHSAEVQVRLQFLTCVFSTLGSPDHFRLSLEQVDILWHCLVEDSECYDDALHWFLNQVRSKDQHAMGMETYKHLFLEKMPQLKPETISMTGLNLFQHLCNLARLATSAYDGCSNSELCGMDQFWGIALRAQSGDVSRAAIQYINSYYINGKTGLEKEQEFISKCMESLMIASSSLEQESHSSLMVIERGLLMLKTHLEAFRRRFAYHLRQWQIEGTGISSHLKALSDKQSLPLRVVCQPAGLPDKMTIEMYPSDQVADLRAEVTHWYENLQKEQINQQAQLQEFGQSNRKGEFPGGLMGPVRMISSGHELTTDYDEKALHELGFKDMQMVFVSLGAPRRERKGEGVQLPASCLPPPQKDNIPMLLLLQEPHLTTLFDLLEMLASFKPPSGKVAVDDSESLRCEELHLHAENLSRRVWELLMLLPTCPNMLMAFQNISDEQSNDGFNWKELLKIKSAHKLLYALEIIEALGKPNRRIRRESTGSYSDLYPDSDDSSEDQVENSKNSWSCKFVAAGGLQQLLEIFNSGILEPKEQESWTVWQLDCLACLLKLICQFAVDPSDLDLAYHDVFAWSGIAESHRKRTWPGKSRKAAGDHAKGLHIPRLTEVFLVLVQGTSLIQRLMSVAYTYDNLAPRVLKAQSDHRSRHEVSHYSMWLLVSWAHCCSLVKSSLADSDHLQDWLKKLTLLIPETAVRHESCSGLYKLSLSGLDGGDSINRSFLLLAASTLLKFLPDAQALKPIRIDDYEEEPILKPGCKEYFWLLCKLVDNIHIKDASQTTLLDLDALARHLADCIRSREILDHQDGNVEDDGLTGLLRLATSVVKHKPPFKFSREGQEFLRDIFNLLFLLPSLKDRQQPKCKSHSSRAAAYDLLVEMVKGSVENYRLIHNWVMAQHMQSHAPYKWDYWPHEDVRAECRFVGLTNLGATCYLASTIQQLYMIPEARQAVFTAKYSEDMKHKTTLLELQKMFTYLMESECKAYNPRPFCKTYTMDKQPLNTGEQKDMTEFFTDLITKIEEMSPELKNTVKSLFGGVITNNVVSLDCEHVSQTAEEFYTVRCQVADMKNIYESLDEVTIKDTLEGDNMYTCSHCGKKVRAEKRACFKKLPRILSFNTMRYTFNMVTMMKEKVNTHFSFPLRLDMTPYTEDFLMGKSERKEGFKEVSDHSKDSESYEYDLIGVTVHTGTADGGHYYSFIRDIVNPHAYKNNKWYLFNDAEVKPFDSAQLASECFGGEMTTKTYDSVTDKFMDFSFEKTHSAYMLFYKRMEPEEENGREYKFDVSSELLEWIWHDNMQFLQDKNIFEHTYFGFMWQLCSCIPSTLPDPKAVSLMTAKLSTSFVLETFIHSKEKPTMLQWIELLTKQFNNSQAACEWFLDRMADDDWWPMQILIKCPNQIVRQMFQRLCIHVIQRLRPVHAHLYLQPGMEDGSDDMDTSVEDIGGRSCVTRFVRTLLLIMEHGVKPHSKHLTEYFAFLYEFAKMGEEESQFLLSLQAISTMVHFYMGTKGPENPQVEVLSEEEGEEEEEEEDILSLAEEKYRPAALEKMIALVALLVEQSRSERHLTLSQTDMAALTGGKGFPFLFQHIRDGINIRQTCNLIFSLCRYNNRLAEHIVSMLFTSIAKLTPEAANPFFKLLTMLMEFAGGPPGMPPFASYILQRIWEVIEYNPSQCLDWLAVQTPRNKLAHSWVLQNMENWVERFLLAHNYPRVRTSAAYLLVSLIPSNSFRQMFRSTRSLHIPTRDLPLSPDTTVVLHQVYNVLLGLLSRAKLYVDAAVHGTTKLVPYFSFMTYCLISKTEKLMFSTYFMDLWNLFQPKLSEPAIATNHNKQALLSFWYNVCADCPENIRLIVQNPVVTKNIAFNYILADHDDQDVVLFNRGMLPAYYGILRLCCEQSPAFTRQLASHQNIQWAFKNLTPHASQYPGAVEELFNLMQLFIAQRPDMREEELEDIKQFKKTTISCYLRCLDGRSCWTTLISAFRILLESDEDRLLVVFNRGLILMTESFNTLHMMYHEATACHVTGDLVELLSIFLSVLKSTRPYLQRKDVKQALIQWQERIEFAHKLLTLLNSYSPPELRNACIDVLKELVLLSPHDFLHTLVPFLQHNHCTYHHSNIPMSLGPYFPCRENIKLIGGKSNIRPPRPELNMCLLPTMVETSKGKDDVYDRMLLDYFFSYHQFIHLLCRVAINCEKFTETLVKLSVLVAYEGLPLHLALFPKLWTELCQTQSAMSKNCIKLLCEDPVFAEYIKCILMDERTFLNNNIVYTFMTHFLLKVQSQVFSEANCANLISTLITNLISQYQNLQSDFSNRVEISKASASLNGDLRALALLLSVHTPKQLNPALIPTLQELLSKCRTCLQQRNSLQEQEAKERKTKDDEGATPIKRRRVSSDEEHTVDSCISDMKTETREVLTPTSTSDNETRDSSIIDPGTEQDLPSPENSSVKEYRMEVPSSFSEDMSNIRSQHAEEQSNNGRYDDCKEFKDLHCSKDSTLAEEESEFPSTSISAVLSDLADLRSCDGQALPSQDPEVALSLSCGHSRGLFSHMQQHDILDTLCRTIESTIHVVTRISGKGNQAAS
Procedure, shortened: (§1)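 Labelled DUBs from HEK293T lysate were NeutrAvidin-enriched, digested with LysC and trypsin, and run by diaPASEF LC-MS/MS. Before that, each 495 µg sample in Tris/CHAPS/IGEPAL buffer with protease inhibitors was treated in triplicate with fragment at 200 µM or vehicle for 3 h, then with Biotin-Ahx-Ub-VS at 0.5 µM final for 1 h. Values are average log2 ratios of fragment over vehicle by unpaired t-test, based on global-median-normalised Spectronaut label-free quantities from proteins with ≥2 unique peptides.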

[2] = target: T1, USP36 (UniProt Q9P275)
T1 sequence (whole entry): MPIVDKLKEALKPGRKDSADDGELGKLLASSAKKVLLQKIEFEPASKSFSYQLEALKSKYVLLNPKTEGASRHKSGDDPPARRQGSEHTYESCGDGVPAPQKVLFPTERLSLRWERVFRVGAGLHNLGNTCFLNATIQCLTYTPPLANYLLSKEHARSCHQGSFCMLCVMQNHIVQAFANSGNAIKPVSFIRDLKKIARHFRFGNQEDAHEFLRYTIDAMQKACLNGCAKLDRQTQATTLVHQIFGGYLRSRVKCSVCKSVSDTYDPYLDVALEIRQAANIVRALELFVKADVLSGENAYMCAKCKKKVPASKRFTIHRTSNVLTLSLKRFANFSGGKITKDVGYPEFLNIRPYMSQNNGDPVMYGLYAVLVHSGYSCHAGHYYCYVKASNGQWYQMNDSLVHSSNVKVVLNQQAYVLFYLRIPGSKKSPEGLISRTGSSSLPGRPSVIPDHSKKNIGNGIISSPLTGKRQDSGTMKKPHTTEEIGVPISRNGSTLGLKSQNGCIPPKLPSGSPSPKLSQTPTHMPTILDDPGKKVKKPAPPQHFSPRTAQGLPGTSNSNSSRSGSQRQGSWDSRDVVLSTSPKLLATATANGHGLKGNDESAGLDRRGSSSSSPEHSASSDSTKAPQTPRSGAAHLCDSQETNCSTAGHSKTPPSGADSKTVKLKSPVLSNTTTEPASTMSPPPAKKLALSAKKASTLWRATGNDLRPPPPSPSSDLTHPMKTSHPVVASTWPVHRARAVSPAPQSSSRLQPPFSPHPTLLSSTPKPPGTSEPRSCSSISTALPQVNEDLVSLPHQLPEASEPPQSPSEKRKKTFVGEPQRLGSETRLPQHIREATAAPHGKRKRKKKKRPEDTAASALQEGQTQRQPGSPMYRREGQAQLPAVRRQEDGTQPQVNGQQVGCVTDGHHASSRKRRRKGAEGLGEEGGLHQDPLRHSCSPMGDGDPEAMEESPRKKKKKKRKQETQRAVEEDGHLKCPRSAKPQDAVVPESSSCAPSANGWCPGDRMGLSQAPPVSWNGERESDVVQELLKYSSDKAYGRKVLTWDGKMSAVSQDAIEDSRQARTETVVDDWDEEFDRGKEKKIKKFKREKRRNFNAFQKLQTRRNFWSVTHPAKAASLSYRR
Procedure, shortened: as §1

[3] = target: T2, USP38 (UniProt Q8NB14)
T2 sequence (whole entry): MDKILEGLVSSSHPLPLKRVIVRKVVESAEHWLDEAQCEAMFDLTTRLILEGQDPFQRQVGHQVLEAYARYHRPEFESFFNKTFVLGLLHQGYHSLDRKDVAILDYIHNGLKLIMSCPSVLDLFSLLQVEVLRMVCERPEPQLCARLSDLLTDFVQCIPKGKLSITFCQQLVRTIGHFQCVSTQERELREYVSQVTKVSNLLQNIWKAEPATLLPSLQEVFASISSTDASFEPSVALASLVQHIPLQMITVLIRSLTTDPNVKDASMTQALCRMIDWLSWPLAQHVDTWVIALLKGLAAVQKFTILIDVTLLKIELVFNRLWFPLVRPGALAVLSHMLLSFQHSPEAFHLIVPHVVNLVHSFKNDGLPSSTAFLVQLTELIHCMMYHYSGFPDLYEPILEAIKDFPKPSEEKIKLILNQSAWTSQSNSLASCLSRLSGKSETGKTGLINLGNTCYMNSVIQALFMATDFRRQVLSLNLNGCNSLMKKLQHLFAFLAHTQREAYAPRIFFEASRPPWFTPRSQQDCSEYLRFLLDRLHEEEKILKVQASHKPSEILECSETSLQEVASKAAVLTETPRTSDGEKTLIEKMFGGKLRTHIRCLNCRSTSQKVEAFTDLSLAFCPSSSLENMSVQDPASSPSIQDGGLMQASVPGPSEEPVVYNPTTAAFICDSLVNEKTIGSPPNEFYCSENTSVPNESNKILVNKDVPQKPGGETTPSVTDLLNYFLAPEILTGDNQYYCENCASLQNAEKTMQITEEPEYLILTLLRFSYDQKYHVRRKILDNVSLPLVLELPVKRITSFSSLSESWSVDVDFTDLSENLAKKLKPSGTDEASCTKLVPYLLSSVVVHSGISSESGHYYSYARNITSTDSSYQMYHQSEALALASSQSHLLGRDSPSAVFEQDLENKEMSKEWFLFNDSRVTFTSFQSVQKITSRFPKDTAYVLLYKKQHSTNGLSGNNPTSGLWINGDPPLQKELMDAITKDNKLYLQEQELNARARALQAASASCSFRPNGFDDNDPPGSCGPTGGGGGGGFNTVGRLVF
Procedure, shortened: as §1

[4] = target: T3, USP39 (UniProt Q53GS9)
T3 sequence (whole entry): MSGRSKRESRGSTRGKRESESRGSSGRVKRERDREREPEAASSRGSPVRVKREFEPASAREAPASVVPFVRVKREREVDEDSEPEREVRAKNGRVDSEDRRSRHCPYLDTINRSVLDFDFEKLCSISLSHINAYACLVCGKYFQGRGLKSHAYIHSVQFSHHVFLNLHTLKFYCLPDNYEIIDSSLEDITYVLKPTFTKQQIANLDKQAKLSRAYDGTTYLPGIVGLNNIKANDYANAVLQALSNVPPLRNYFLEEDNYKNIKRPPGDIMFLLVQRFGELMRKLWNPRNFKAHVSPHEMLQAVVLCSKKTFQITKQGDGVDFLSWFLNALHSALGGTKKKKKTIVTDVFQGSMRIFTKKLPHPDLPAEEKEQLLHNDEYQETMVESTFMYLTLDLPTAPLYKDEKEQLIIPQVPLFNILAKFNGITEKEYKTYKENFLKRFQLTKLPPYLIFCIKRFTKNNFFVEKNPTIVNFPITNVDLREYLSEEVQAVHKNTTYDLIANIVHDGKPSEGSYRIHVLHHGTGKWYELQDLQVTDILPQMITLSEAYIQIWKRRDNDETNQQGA
Procedure, shortened: as §1

[5] = target: T4, USP4 (UniProt Q13107)
T4 sequence (whole entry): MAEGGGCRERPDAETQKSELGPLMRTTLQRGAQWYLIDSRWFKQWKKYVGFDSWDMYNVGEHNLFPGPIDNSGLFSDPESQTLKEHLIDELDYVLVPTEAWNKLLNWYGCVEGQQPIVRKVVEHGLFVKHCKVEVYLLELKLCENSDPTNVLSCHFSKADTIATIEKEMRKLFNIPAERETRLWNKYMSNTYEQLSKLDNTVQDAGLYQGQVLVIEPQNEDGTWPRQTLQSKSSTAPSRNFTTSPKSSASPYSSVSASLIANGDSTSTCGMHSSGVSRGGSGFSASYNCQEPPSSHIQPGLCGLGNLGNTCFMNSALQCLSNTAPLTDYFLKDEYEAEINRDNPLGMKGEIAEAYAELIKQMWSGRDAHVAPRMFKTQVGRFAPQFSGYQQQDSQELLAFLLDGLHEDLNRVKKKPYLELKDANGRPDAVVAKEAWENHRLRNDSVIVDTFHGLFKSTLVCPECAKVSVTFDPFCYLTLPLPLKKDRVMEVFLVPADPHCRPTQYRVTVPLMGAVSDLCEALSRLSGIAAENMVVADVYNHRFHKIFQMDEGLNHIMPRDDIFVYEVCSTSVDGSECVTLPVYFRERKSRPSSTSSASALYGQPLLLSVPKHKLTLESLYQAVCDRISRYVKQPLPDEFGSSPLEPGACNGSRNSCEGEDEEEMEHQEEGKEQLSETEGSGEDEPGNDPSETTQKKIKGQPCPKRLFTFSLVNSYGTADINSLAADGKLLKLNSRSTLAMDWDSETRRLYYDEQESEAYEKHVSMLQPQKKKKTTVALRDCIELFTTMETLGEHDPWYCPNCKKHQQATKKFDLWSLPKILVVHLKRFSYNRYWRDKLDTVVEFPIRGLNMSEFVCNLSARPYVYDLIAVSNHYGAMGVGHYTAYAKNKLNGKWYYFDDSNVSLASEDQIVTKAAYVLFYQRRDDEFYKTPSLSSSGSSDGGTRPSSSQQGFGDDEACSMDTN
Procedure, shortened: as §1

Measured: log2 ratio of Biotin-Ahx-Ub-VS probe labelling

O=C(CCl)Nc1cc(Cl)ccc1-n1cncn1
inactive: [1] -0.448 | [2] -0.325 | [3] -0.932 | [4] 0.142 | [5] -0.712
